This is an account of results in PubChem BioAssay.

Test [1] in a line: compound effects on lung adenocarcinoma cell viability – A549, calcein-AM fluorescence, 48 h, basal, profiling panel (AID 1162). Also: test concentration not given here. The conditions noted are these: higher = more signal.
The nature of test [2]: compound effects on differentiated 3T3-L1 adipocyte viability – cell-based, 3T3-L1 adipocytes, calcein-AM fluorescence, 48 h, basal, profiling panel (AID 1163). Also: test concentration not given here. The conditions noted are these: 3T3-L1 adipocytes viability, higher = more signal.
Test [3] is described as follows: compound effects on hepatocellular carcinoma cell viability – HepG2, calcein-AM fluorescence, 48 h, basal, profiling panel (AID 1164). Also: test concentration not given here. The conditions noted are these: higher = more signal.
The nature of test [4]: compound effects on multiple myeloma cell viability – MM1S, calcein-AM fluorescence, 48 h, basal, profiling panel (AID 1165). Also: test concentration not given here. The conditions noted are these: higher = more signal.
Test [5] in a line: calcein-AM signal in unstimulated myeloma cells – cell-based, calcein-AM fluorescence, 48 h, PK04 Diversity Set, profiling panel (AID 1166).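 Also: cells grown under basal conditions without added stimulus; test concentration not given here.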 The conditions noted are these: RPMI8226 myeloma viability, higher = more signal.
Test [6] in a line: JC-1 mitochondrial signal, unstimulated HepG2 cells – cell-based, JC-1 fluorescence, 24 h, 100 nL compound, profiling panel (AID 1167). Also: test concentration not given here. The conditions noted are these: HepG2 mitochondrial potential, higher = more signal.
A short description of test [7]: JC-1 mitochondrial signal, unstimulated adipocytes – cell-based, JC-1 fluorescence, 3T3-L1 adipocytes, 24 h, 100 nL compound, profiling panel (AID 1168). Also: test concentration not given here. The conditions noted are these: JC-1 mitochondrial fluorescence, higher = more signal, called active from +8 up or from −8 down.
The nature of test [8]: JC-1 mitochondrial signal, unstimulated myeloma cells – cell-based, JC-1 fluorescence, RPMI8226, 24 h, 100 nL compound, profiling panel (AID 1169). Also: test concentration not given here. The settings on record: JC-1 mitochondrial potential fluorescence, higher = more signal.
Test [9] in a line: JC-1 mitochondrial signal, unstimulated MM1S myeloma – cell-based, JC-1 fluorescence, 24 h, 100 nL compound, profiling panel (AID 1170). Also: test concentration not given here. The settings on record: MM1S mitochondrial potential, higher = more signal.
Test [10] in a line: resazurin metabolic signal in A549 cells – cell-based, resazurin fluorescence, 24 h, PK04 Diversity Set, profiling panel (AID 1171). Also: test concentration not given here. The settings on record: A549 viability, higher = more signal, called active from +8 up or from −8 down. On the technique in general: Alamar Blue is a resazurin reagent that responds to reducing activity.
Test [11] is described as follows: resazurin metabolic signal in HepG2 cells – cell-based, resazurin fluorescence, 24 h, PK04 Diversity Set, profiling panel (AID 1172). Also: test concentration not given here. The settings on record: HepG2 viability, higher = more signal.
A short description of test [12]: budding yeast growth changes without added modifier – OD600, strain BY4716, 24 h, basal condition, primary screen (AID 1173). The conditions noted are these: S. cerevisiae BY4716 growth, OD600, 24 h; higher = more signal, called active from +8 up or from −8 down.
The nature of test [13]: viability profiling in MM1S myeloma cells – cell-based, resazurin fluorescence, basal, 24 h, PK04 Diversity Set, profiling panel (AID 1174). Also: test concentration not given here. The settings on record: higher = more signal, called active from +8 up or from −8 down.
Test [14] has as its target Dihydroorotate dehydrogenase (quinone), mitochondrial (Plasmodium falciparum (isolate 3D7)) (UniProt Q08210). Kind of test: inhibition of P. falciparum DHODH – biochemical, C-terminal His tag, absorbance 600 nm, primary screen (AID 1175).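 Also: recombinant parasite enzyme with a five histidine tag at its C terminus; test concentration not given here.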 The conditions noted are these: PfDHODH enzyme, DCIP absorbance 600 nm; higher = more signal, called active from +8 up or from −8 down.

Test [15] can be described thus: inhibition of PAO1 biofilm formation – strain PAO1, LB-PBS medium, absorbance 600 nm, primary screen (AID 1176). Also: test concentration not given here. The conditions noted are these: P. aeruginosa PAO1 growth/biofilm, A600, 12 h; higher = more signal.
Test [16] is described as follows: growth modulation of vineyard yeast isolate – strain RM11-1a, OD600, basal, 24 h, primary screen (AID 1177).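 Also: cultures grown under basal conditions with no added stressor; test concentration not given here.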 The settings on record: S. cerevisiae RM11-1a growth, OD600, 24 h; higher = more signal, called active from +8 up or from −8 down.
The nature of test [17]: growth of efflux-deficient E. coli DRC39 – strain DRC39, OD650, 24 h, E. coli filamentation inducers, primary screen (AID 1178).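 Also: growth measured as culture turbidity by optical density at 650 nm; test concentration not given here.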 The conditions noted are these: E. coli DRC39 acrAB, higher = more signal, called active from +8 up or from −8 down.
Test [18] in a line: growth of efflux-deficient E. coli DRC39 – strain DRC39, OD650, 48 h, E. coli filamentation inducers, primary screen (AID 1179).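 Also: screen aims at cell division blockers that make cells filament.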 The settings on record: E. coli DRC39 delta-acrAB growth, higher = more signal, called active from +8 up or from −8 down.
A short description of test [19]: viability profiling in RPMI8226 myeloma cells – cell-based, resazurin fluorescence, basal, 24 h, PK04 Diversity Set, profiling panel (AID 1180).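 Also: RPMI8826 multiple myeloma cell line at 5000 cells per well; test concentration not given here.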 The conditions noted are these: higher = more signal.
For test [20], the target named is E3 ubiquitin-protein ligase XIAP (Homo sapiens) (UniProt P98170). The experiment in a line: small molecules binding XIAP protein – biophysical, small-molecule microarray, fluorescence 635 nm, primary screen (AID 1181).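 Also: score merges 667 nm emission and signal to noise over triplicate slides.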 The conditions noted are these: higher = more signal.

Active and inactive are the calls of the source. Unless noted, no rule for the calls is given here.

Sequence of E3 ubiquitin-protein ligase XIAP (Homo sapiens) (P98170 whole entry, looked up): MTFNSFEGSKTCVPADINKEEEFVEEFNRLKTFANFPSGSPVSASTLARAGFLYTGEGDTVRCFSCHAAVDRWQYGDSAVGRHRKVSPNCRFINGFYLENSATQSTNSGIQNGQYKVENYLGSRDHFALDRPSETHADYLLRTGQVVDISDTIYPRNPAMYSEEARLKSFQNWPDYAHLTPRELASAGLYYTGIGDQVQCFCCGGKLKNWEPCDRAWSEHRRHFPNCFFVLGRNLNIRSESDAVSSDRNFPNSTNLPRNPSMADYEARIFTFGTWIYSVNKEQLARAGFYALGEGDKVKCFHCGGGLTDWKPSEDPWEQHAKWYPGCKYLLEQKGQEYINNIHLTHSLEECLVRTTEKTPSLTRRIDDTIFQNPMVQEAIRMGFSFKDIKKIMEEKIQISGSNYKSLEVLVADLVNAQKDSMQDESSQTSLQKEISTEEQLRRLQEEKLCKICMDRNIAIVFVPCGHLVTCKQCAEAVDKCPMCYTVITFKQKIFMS
Sequence of Dihydroorotate dehydrogenase (quinone), mitochondrial (Plasmodium falciparum (isolate 3D7)) (Q08210 whole entry, looked up): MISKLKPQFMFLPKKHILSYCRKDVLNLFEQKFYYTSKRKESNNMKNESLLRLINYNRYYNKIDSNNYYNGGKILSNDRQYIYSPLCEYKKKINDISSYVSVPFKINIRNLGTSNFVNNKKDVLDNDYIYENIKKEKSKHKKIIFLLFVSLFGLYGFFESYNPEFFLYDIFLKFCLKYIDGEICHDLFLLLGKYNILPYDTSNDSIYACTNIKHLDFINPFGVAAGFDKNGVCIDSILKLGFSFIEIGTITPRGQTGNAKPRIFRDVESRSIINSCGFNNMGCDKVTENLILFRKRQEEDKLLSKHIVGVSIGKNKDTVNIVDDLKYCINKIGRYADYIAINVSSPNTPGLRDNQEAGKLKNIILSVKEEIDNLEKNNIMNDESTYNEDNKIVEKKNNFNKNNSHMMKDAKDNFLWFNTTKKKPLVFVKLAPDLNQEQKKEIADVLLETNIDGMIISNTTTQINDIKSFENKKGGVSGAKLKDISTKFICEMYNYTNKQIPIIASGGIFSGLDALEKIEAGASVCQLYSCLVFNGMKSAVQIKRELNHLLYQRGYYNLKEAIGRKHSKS

As to `COC(=O)Cn1c(C(=O)N(C)C)cc2c1C[C@H]1CN(C(=O)c3ccccc3)[C@@](Cc3ccc(OC)cc3)(C(=O)OC)[C@@H]21`, the z-score in [1] was -0.199; in [2], -0.714; in test [3], 0.496; in [4], 0.611; in test [5], -0.734; in test [6], 3.44. The z-score is -0.881 (inactive) in test [7]; -0.329 in test [8]; -1.36 in test [9]; -0.31 (inactive) in test [10]; -0.708 in test [11]; 1.15 (inactive) in [12]. Besides, the z-score is -0.667 (inactive) in test [13]; -0.0424 (inactive) in [15]; 0.555 (inactive) in [16]; -0.552 (inactive) in test [17]; -0.263 (inactive) in test [18]; -0.876 in [19]. The composite z-score is 0.072 (inactive) in test [14] and -0.158 in test [20].

On to `COCCOC(=O)N1C(=O)[C@@]2(c3cc(C#CC4=CCCCC4)ccc31)[C@H](c1ccccc1OCCO)N1[C@H](c3ccccc3)[C@H](c3ccccc3)OC(=O)[C@H]1[C@@H]2C(N)=O`, for which the z-score in [1] was -1.13; in [2], 2.16; in test [3], -2.29; in [4] it was -3.11; in test [5], -4.02; in test [6], -0.985. Also, the z-score in test [7] was 0.686 (inactive); in test [8] it was -0.96; in test [9], -1.85; in test [10], -1.35 (inactive); in test [11], -0.625; in [12], -0.431 (inactive). Further, the z-score in test [13] was -2.78 (inactive); in [15], 1.06 (inactive); in [16], 0.486 (inactive); in test [17], 0.484 (inactive); in test [18], -0.955 (inactive); in test [19], -5.01. The composite z-score in test [14] is -0.176 (inactive); in [20], 0.126.

As to `COC(=O)[C@]1(CO)N=C(c2ccc(OCCCO)cc2)O[C@@H]1c1ccccc1CN=[N+]=[N-]`, the z-score in test [1] is 0.0394; in [2], 0.131; in [3], 0.422; in [4], 0.28; in test [5], 0.0032; in [6], -0.253. The z-score in test [7] was 0.039 (inactive); in [8], 0.00663; in test [9], 0.0223; in test [10], -0.49 (inactive); in test [11], -0.318; in test [12], 0.443 (inactive). The z-score is -0.529 (inactive) in [13]; -0.677 (inactive) in [15]; -0.299 (inactive) in test [16]; -0.246 (inactive) in [17]; 0.321 (inactive) in [18]; -0.15 in test [19]. The composite z-score in test [14] is 0.415 (inactive); in test [20], -0.21.

In the case of `C=CC(CO)NC(=O)OCC1c2ccccc2-c2ccccc21` (stereo not given), the z-score in [1] is -0.454; in [2], 0.351; in [3] it was -0.479; in test [4] it was -1.07; in test [5], 0.0644; in [6], -0.692. The z-score is 0.386 (inactive) in test [7]; 0.534 in [8]; 0.128 in test [9]; -0.62 (inactive) in test [10]; 0.072 in test [11]; -1.46 (inactive) in test [12]. The z-score in [13] was 0.358 (inactive); in test [15] it was 0.0117 (inactive); in [16], -0.917 (inactive); in test [17], -0.712 (inactive); in test [18], -0.616 (inactive); in test [19], 0.388. For the same molecule, the composite z-score was -1.28 (inactive) in test [14] and -0.125 in test [20].
